The source of these data is PubChem BioAssay (NCATS).

Inconclusive results are not listed. Where a call stands in place of a potency, no number is given. Activity calls are given as the source filed them. Calls come from the whole dose curve; as a rule, active = well fitted curve in the direction sought with a large enough effect; inconclusive = small, poorly fitted or top-dose-only effect, or another doubt; inactive = no such curve, though single readings can be large; an effect the other way counts as inactive or inconclusive.

Test [1] deals with Lysine-specific demethylase 5B (Homo sapiens) (UniProt Q9UGL1). Put plainly: Optimization screen for KDM5B Histone Demethylases FDH coupled qHTS against the LOPAC library (AID 1347166). An outline of the steps: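 KDM5BDeltaAP (200nM final) preincubated 10 min with compound, then 12.5uM H3K4Me3, 25uM a-ketoglutarate, ascorbate, Fe(II), NAD+ and FDH added; 50mM HEPES pH 7.5, 0.01% Tween-20. NADH fluorescence (340/450 nm) change over 30 min, room temperature.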
Chain of Lysine-specific demethylase 5B (Homo sapiens) (Q9UGL1 whole entry, looked up): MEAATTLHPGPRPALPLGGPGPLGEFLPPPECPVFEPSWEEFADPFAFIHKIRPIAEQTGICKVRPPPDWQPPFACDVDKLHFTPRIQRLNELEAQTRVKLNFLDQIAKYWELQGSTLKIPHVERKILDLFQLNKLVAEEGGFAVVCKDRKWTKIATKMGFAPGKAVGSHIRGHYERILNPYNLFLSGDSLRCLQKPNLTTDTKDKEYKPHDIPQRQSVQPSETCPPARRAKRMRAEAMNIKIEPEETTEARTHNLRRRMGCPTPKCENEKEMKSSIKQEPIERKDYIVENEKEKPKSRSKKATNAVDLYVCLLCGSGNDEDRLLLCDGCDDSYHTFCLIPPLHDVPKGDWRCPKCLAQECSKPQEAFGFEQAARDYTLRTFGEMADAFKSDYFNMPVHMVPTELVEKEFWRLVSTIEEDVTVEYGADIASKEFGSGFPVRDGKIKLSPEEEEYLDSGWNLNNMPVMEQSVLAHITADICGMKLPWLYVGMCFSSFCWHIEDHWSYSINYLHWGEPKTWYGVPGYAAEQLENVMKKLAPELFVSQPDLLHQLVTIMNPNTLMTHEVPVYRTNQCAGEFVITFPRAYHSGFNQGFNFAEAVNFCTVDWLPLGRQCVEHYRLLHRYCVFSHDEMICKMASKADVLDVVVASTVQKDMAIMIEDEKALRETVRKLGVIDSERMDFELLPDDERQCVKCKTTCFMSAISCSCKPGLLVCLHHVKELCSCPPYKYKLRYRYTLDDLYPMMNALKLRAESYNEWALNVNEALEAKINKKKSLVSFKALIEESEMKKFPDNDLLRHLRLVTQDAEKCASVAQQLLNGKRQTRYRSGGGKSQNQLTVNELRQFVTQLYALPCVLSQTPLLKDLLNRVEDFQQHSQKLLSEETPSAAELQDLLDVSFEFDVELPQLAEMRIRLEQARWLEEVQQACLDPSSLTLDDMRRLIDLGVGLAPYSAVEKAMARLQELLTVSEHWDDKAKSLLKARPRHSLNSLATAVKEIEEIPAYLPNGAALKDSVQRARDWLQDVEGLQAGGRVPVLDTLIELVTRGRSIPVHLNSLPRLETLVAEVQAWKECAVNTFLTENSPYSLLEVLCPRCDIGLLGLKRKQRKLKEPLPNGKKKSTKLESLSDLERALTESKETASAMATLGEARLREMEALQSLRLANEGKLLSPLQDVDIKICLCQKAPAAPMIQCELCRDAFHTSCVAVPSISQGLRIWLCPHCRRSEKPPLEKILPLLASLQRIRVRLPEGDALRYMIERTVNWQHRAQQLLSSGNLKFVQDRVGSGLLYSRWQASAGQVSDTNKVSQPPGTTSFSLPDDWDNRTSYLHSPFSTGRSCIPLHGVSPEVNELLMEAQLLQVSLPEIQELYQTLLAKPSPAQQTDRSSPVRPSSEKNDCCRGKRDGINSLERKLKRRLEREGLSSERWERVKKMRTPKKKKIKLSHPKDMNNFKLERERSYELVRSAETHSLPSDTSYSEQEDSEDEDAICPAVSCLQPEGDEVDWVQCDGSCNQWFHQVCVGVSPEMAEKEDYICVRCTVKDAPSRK

Test [2] is described as follows: Vero cells viability qHTS for Zika virus inhibitors (AID 1347167). The method, boiled down: (§1)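 Counter-screen for cytotoxicity of hits from NS2B-NS3 protease qHTS. Overnight-attached cells (2.5 x 10^5 cells/mL, DMEM/4% FBS) were dosed in titration, incubated 24 to 48 hours, then assayed by CellTiter Glo.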
Test [3] is described as follows: HepG2 cells viability qHTS for Zika virus inhibitors (AID 1347168). An outline of the steps:
as §1

Test [4] can be described thus: Tertiary RLuc qRT-PCR qHTS assay for Zika virus inhibitors (AID 1347169). Note: nearly all actives have a fitted effect of over 55% in size. Note: potency is the fitted concentration of half-maximal effect. An outline of the steps: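 Vero cells (1,000/well) infected with recombinant ZIKV-RLuc (Cambodian) at MOI 1-2 after compound addition, 48-72 hrs at 37 degrees C. Live-cell Renilla luciferase substrate added; luminescence read after 1-1.5 hrs.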
For orientation: Quantitative PCR measures a nucleic acid by following its amplification.

Test [5] can be described thus: HPAF-II Cancer Cell Toxicity qHTS against the NCATS CANVASS Library (AID 1347346). Note: series mostly up to about 38 µM; nearly all actives have a fitted effect of over 55% in size. An outline of the steps:
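HPAF-II cells at 1000 cells/well were treated with an 11-point concentration series for 72 hours at 37 degrees C. Viability read by CellTiter-Glo luminescence.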
On the technique in general: qHTS replaces the single test concentration by a dilution series.

Test [6] in a line: HPAF-II 24hr Apoptosis Induction qHTS against the NCATS CANVASS Library (AID 1347356). An outline of the steps: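 HPAF-II cells (500/well) exposed to compounds in 11-point series for 24 h at 37 degrees C; caspase-3/7 activity read by Caspase-Glo luminescence after 15 min at room temperature. Doxorubicin titration as control.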
Test [7] is described as follows: HEK293 18hr Apoptosis Induction qHTS against the NCATS CANVASS Library (AID 1347357). The method, boiled down: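 HEK293 cells (500/well, DMEM + 10% FBS) treated with an 11-point series for 18 h at 37 degrees C. Caspase-3/7 activity read by Caspase-Glo luminescence after 15 min at room temperature.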
A short description of test [8]: HPAF-II 12hr Apoptosis Induction qHTS against the NCATS CANVASS Library (AID 1347358). The method, boiled down:
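HPAF-II cells, 500/well in DMEM + 10% FBS, exposed 12 hours at 37 degrees C to compound (11-point). Caspase-Glo 3/7 added for 15 min at room temperature; luminescence reflects caspase-3/7 activity.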

Test [9] can be described thus: HEK293 24hr Apoptosis Induction qHTS against the NCATS CANVASS Library (AID 1347359). An outline of the steps: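 HEK293 cells (500/well, DMEM + 10% FBS) were exposed to compounds in an 11-point series for 24 hours at 37 degrees C, then caspase-3/7 activity was read by Caspase-Glo DEVD luciferase luminescence after 15 min.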
Test [10] in a line: HPAF-II 18hr Apoptosis Induction qHTS against the NCATS CANVASS Library (AID 1347360). An outline of the steps:
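HPAF-II cells at 500/well were exposed for 18 h at 37 C to an 11-point compound series. Caspase-3/7 activity was read by Caspase-Glo luminescence after 15 min at RT.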

The nature of test [11]: HEK293 12hr Apoptosis Induction qHTS against the NCATS CANVASS Library (AID 1347361). An outline of the steps: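 HEK293 cells (500/well) were exposed to an 11-point qHTS concentration series for 12 hours at 37 degrees C. Caspase-3/7 activity was then read by DEVD-substrate luciferase luminescence after 15 min at room temperature.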

With `O=C(c1ccc(Cl)cc1)N1CCN(c2ccc([N+](=O)[O-])c3ncccc23)CC1`, the compound was called inactive in test [1].

As for `COc1ccc(/C=C/c2nc(NCCCN(C)C)c3ccccc3n2)cc1`, the call in [2] and in [3] was inactive.

For `CCCCCCCCCCCCCCCC(=O)OC(CC(=O)O)C[N+](C)(C)C` (stereo not drawn), the result in test [1] was inactive.

As to `CCCCN(CC)c1nc(C)nc2c1c(C)cn2-c1c(C)cc(C)cc1C`, the outcome in test [2] and in [3] was inactive.

Take `CC[C@@H](C)[C@H]1O[C@]2(CC[C@H]1C)C[C@@H]1C[C@@H](CC=C(C)[C@@H](O[C@H]3C[C@H](OC)[C@@H](O[C@H]4C[C@H](OC)[C@@H](O)[C@H](C)O4)[C@H](C)O3)[C@@H](C)C=CC=C3CO[C@@H]4[C@H](O)C(C)=C[C@@H](C(=O)O1)[C@]34O)O2`: the Potency in test [4] was 3.7 µM (active).

Turning to `COc1cc(OC)c(/C=C2/C(=O)Nc3ccccc32)c(OC)c1`, the compound was called inactive in test [1].

As to `Cc1cc(NC2CCCCC2)nc(-n2nc(C)cc2C)n1`, the result in test [1] was inactive.

On to `Cc1ccccc1CNc1ncnc2c1ncn2C1OC(CO)C(O)C1O` (stereo not drawn), for which the result in test [1], in test [2] and in test [3] was inactive. The Potency entry in test [4] was “inactive”.

Regarding `C[N+](C)(C)CCOP(=O)(O)OP(=O)([O-])OC[C@H]1O[C@@H](n2ccc(N)nc2=O)[C@H](O)[C@@H]1O`, the compound was called inactive in test [1].

For `COc1ccc(NC(=O)/C=C/c2ccc(Cl)cc2)cc1`, the call in test [1] was inactive.

Turning to `CCN1/C(=C/C(C)=O)Sc2ccc(OC)cc21`, in test [1], the compound was classed as inactive.

`O=C(c1cc(O)c(O)c([N+](=O)[O-])c1)c1ccccc1F`: in test [3], the result was inactive.

Turning to `CN1CCN(c2cc3c(nn2)Oc2ccccc2N3C)CC1`, the result in test [2] and in [3] was inactive. Further, the Potency entry in test [4] was “inactive”.

Take `S=c1[nH]c(-c2ccccc2)cn1-c1ccccc1`: the result in test [2] and in test [3] was inactive. Besides, the Potency entry in test [4] was “inactive”.

Take `O=C(O)[C@@H]1C[C@H](C(=O)O)N1`: the compound was classed as inactive in [1].

Regarding `Oc1cc2c(cc1O)CN(C(=S)NCCc1ccc(Cl)cc1)CCC2`, the outcome in [2] and in [3] was inactive. Moreover, in [4], the Potency was 13.1 µM (active).

Take `CCN(CC)c1ncnc2c1ncn2[C@@H]1O[C@H](COP(=O)(O)OP(=O)(O)C(Br)(Br)P(=O)(O)O)[C@@H](O)[C@H]1O`: in test [1], the call was inactive.

Consider `NC(=S)c1ccc[n+]([C@@H]2O[C@@H](COP(=O)([O-])OP(=O)(O)OC[C@H]3O[C@@H](n4cnc5c(N)ncnc54)[C@H](OP(=O)(O)O)[C@@H]3O)C(O)C2O)c1` (stereo partly drawn), for which the call in test [1] was inactive.

As to `Cn1c(=O)c2[nH]c(-c3ccccc3)nc2n(C)c1=O`, the call in [2] and in [3] was inactive. Besides, the Potency result in test [4] was “inactive”.

For `C=C[C@@H]1CN2CC[C@@H]1C[C@H]2[C@H](O)c1ccnc2ccc(OC)cc12`, the call in [2] was inactive.

In the case of `CN(C)C(N)=NCCC[C@H](N)C(=O)O`, the result in test [1] was inactive.

For the compound `O=S(=O)(c1cccc2c(I)cccc12)N1CCCNCC1`, in test [1], the outcome was inactive.

Turning to `COc1ccc2c(c1)CCC1C2CC[C@@]2(C)C1CC[C@@H]2NCCCCCCN1C(=O)CCC1=O` (stereo partly drawn), the compound was classed as inactive in test [1].

For the compound `O=c1cc(-c2ccccc2)oc2c(O)c(O)ccc12`, the compound was classed as inactive in [5], in test [6], in test [7], in test [8], in test [9] and in test [10]. The call in test [11] was inactive.
